{"source": "the supplement of paper PMC10037445", "key": {"RAW-Dual [1]": {"tested_on": "RAW-Dual", "test": "NF-kB SEAP reporter activity, fold change vs agonist alone; cytotoxicity flag (confluency mask): cytotoxic (confluency <70% of control); higher = enhanced NF-kB activity", "procedure,_shortened": "(§1)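 RAW-Dual macrophages (50,000 cells/well in DMEM, 384-well plates) received 50 nL of library stock by pin tool, then a PRR agonist 1 h later, and were kept at 37 °C, 5% CO2. After 20 hours, supernatant was read for IRF by QuantiLuc luminescence and for NF-κB by QuantiBlue absorbance at 620 nm. Reporter activity is fold change over agonist-alone wells. Cytotoxic wells had IncuCyte confluency below 70% of agonist controls in both mask sets.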"}, "RAW-Dual [2]": {"tested_on": "RAW-Dual", "test": "NF-kB SEAP reporter activity, fold change vs agonist alone; cytotoxicity flag (confluency mask): not cytotoxic; higher = enhanced NF-kB activity", "procedure,_shortened": "as §1"}, "RAW-Dual [3]": {"tested_on": "RAW-Dual", "test": "NF-kB SEAP reporter activity, fold change vs agonist alone; higher = enhanced NF-kB activity", "procedure,_shortened": "as §1"}, "[4]": {"conditions": "agonist: ODN 1826 (TLR9) 0.5 ug/mL"}, "[5]": {"conditions": "agonist: Pam2CSK4 (TLR2/6) 0.1 ug/mL"}, "[6]": {"conditions": "agonist: Pam3CSK4 (TLR2/1) 0.1 ug/mL"}, "[7]": {"conditions": "library stock concentration (final ~1000-fold dilution): 10 mM, cytotoxicity flag (confluency mask): cytotoxic (confluency <70% of control), agonist: MPLA (TLR4) […]"}, "[8]": {"conditions": "library stock concentration (final ~1000-fold dilution): 10 mM, cytotoxicity flag (confluency mask): not cytotoxic, agonist: Imiquimod (TLR7) […]"}, "[9]": {"conditions": "library stock concentration (final ~1000-fold dilution): 10 mM, cytotoxicity flag (confluency mask): not cytotoxic, agonist: MPLA (TLR4) […]"}, "[10]": {"conditions": "library stock concentration (final ~1000-fold dilution): 2 mM, cytotoxicity flag (confluency mask): not cytotoxic, agonist: Imiquimod (TLR7) […]"}, "[11]": {"conditions": "library stock concentration (final ~1000-fold dilution): 2 mM, cytotoxicity flag (confluency mask): not cytotoxic, agonist: MPLA (TLR4) […]"}}, "note": "In all, about 2,900 compounds were measured (“NF-kB SEAP reporter activity, fold change vs agonist alone”: median about 0.99, highest 2% from about 2.6 on). The sample as a whole holds a higher share of the highest values than the screen did.", "data": [{"smiles": "COS(=O)(=O)[O-].COc1cccc2c1nc1ccccc1[n+]2C", "note": "(library stock concentration (final ~1000-fold dilution): 10 mM)", "values": [{"measurement": "NF-kB SEAP reporter activity", "setting": "RAW-Dual [1]; agonist: LPS (TLR4) 0.1 ug/mL", "value": 0.473}, {"measurement": "NF-kB SEAP reporter activity", "setting": "RAW-Dual [1]; [4]", "value": 0.781}, {"measurement": "NF-kB SEAP reporter activity", "setting": "RAW-Dual [1]; [5]", "value": 0.271}, {"measurement": "NF-kB SEAP reporter activity", "setting": "RAW-Dual [1]; [6]", "value": 0.272}]}, {"smiles": "COC(=O)c1sccc1S(=O)(=O)Nc1ccc(Nc2ccccc2)cc1OC", "note": "(library stock concentration (final ~1000-fold dilution): 10 mM)", "values": [{"measurement": "NF-kB SEAP reporter activity", "setting": "RAW-Dual [2]; agonist: LPS (TLR4) 0.1 ug/mL", "value": 1.72}, {"measurement": "NF-kB SEAP reporter activity", "setting": "RAW-Dual [2]; [4]", "value": 0.911}, {"measurement": "NF-kB SEAP reporter activity", "setting": "RAW-Dual [2]; [5]", "value": 0.821}, {"measurement": "NF-kB SEAP reporter activity", "setting": "RAW-Dual [2]; [6]", "value": 0.872}]}, {"smiles": "COS(=O)(=O)[O-].COc1cccc2c1nc1ccccc1[n+]2C", "values": [{"measurement": "NF-kB SEAP reporter activity", "setting": "RAW-Dual [3]; library stock concentration (final ~1000-fold dilution): 10 mM, cytotoxicity flag (confluency mask): cytotoxic (confluency <70% of control), agonist: Imiquimod (TLR7) […]", "value": 0.838}, {"measurement": "NF-kB SEAP reporter activity", "setting": "RAW-Dual [3]; [7]", "value": 0.899}]}, {"smiles": "CC1(C)OC(=O)C=CC2(C)C1CC(=O)C1(C)C2CCC2(C)C(c3ccoc3)OC(=O)C3OC321", "note": "(stereo not drawn) (library stock concentration (final ~1000-fold dilution): 10 mM)", "values": [{"measurement": "NF-kB SEAP reporter activity", "setting": "RAW-Dual [2]; agonist: LPS (TLR4) 0.1 ug/mL", "value": 1.04}, {"measurement": "NF-kB SEAP reporter activity", "setting": "RAW-Dual [2]; [4]", "value": 0.875}, {"measurement": "NF-kB SEAP reporter activity", "setting": "RAW-Dual [2]; [5]", "value": 1.02}, {"measurement": "NF-kB SEAP reporter activity", "setting": "RAW-Dual [2]; [6]", "value": 1.08}]}, {"smiles": "CC1(C)OC(=O)C=CC2(C)C1CC(=O)C1(C)C2CCC2(C)C(c3ccoc3)OC(=O)C3OC321", "note": "(stereo not drawn)", "values": [{"measurement": "NF-kB SEAP reporter activity", "setting": "RAW-Dual [3]; [8]", "value": 0.98}, {"measurement": "NF-kB SEAP reporter activity", "setting": "RAW-Dual [3]; [9]", "value": 1.03}]}, {"smiles": "c1cncc(-c2c[nH]nn2)c1", "note": "(library stock concentration (final ~1000-fold dilution): 10 mM)", "values": [{"measurement": "NF-kB SEAP reporter activity", "setting": "RAW-Dual [2]; agonist: LPS (TLR4) 0.1 ug/mL", "value": 1.17}, {"measurement": "NF-kB SEAP reporter activity", "setting": "RAW-Dual [2]; [4]", "value": 0.863}, {"measurement": "NF-kB SEAP reporter activity", "setting": "RAW-Dual [2]; [5]", "value": 1.02}, {"measurement": "NF-kB SEAP reporter activity", "setting": "RAW-Dual [2]; [6]", "value": 1.05}]}, {"smiles": "c1cncc(-c2c[nH]nn2)c1", "values": [{"measurement": "NF-kB SEAP reporter activity", "setting": "RAW-Dual [3]; [8]", "value": 0.995}, {"measurement": "NF-kB SEAP reporter activity", "setting": "RAW-Dual [3]; [9]", "value": 0.972}]}, {"smiles": "CCCC1CC(C(=O)NC(C(C)Cl)C2OC(SC)C(O)C(O)C2O)N(C)C1.Cl", "note": "(stereo not drawn)", "values": [{"measurement": "NF-kB SEAP reporter activity", "setting": "RAW-Dual [3]; [8]", "value": 0.95}, {"measurement": "NF-kB SEAP reporter activity", "setting": "RAW-Dual [3]; [9]", "value": 1.06}]}, {"smiles": "CCCC1CC(C(=O)NC(C(C)Cl)C2OC(SC)C(O)C(O)C2O)N(C)C1.Cl", "note": "(stereo not drawn) (library stock concentration (final ~1000-fold dilution): 10 mM)", "values": [{"measurement": "NF-kB SEAP reporter activity", "setting": "RAW-Dual [2]; agonist: LPS (TLR4) 0.1 ug/mL", "value": 1.11}, {"measurement": "NF-kB SEAP reporter activity", "setting": "RAW-Dual [2]; [4]", "value": 1.04}, {"measurement": "NF-kB SEAP reporter activity", "setting": "RAW-Dual [2]; [5]", "value": 1.06}, {"measurement": "NF-kB SEAP reporter activity", "setting": "RAW-Dual [2]; [6]", "value": 1.08}]}, {"smiles": "CCCCCCCCCCCCCCCCCC[N+](C)(C)C", "note": "(library stock concentration (final ~1000-fold dilution): 10 mM)", "values": [{"measurement": "NF-kB SEAP reporter activity", "setting": "RAW-Dual [1]; agonist: LPS (TLR4) 0.1 ug/mL", "value": 0.996}, {"measurement": "NF-kB SEAP reporter activity", "setting": "RAW-Dual [1]; [4]", "value": 1.37}, {"measurement": "NF-kB SEAP reporter activity", "setting": "RAW-Dual [1]; [5]", "value": 0.699}, {"measurement": "NF-kB SEAP reporter activity", "setting": "RAW-Dual [1]; [6]", "value": 0.534}]}, {"smiles": "CCCCCCCCCCCCCCCCCC[N+](C)(C)C", "values": [{"measurement": "NF-kB SEAP reporter activity", "setting": "RAW-Dual [3]; [7]", "value": 1.75}]}, {"smiles": "Cc1cccc(-c2nn3c(c2-c2ccnc4ccc(C(N)=O)cc24)CCC3)n1", "values": [{"measurement": "NF-kB SEAP reporter activity", "setting": "RAW-Dual [3]; [8]", "value": 1.13}, {"measurement": "NF-kB SEAP reporter activity", "setting": "RAW-Dual [3]; [9]", "value": 1.48}]}, {"smiles": "c1ccc(-c2nn3c(c2-c2ccnc4cc(OCCN5CCOCC5)ccc24)CCC3)nc1", "note": "(library stock concentration (final ~1000-fold dilution): 2 mM)", "values": [{"measurement": "NF-kB SEAP reporter activity", "setting": "RAW-Dual [2]; agonist: LPS (TLR4) 0.1 ug/mL", "value": 2.87}, {"measurement": "NF-kB SEAP reporter activity", "setting": "RAW-Dual [2]; [4]", "value": 1.07}, {"measurement": "NF-kB SEAP reporter activity", "setting": "RAW-Dual [2]; [5]", "value": 1.05}, {"measurement": "NF-kB SEAP reporter activity", "setting": "RAW-Dual [2]; [6]", "value": 1.01}]}, {"smiles": "c1ccc(-c2n[nH]cc2-c2ccnc3ccccc23)nc1", "values": [{"measurement": "NF-kB SEAP reporter activity", "setting": "RAW-Dual [3]; [10]", "value": 0.961}, {"measurement": "NF-kB SEAP reporter activity", "setting": "RAW-Dual [3]; [11]", "value": 1.15}]}, {"smiles": "c1ccc(-c2nn3c(c2-c2ccnc4cc(OCCN5CCOCC5)ccc24)CCC3)nc1", "values": [{"measurement": "NF-kB SEAP reporter activity", "setting": "RAW-Dual [3]; [10]", "value": 0.793}, {"measurement": "NF-kB SEAP reporter activity", "setting": "RAW-Dual [3]; [11]", "value": 1.27}]}, {"smiles": "c1ccc(-c2n[nH]cc2-c2ccnc3ccccc23)nc1", "note": "(library stock concentration (final ~1000-fold dilution): 2 mM)", "values": [{"measurement": "NF-kB SEAP reporter activity", "setting": "RAW-Dual [2]; agonist: LPS (TLR4) 0.1 ug/mL", "value": 2.19}, {"measurement": "NF-kB SEAP reporter activity", "setting": "RAW-Dual [2]; [4]", "value": 1.01}, {"measurement": "NF-kB SEAP reporter activity", "setting": "RAW-Dual [2]; [5]", "value": 0.992}, {"measurement": "NF-kB SEAP reporter activity", "setting": "RAW-Dual [2]; [6]", "value": 0.919}]}, {"smiles": "Cc1cccc(-c2nn3c(c2-c2ccnc4ccc(C(N)=O)cc24)CCC3)n1", "note": "(library stock concentration (final ~1000-fold dilution): 10 mM)", "values": [{"measurement": "NF-kB SEAP reporter activity", "setting": "RAW-Dual [2]; agonist: LPS (TLR4) 0.1 ug/mL", "value": 1.59}, {"measurement": "NF-kB SEAP reporter activity", "setting": "RAW-Dual [2]; [4]", "value": 1.03}, {"measurement": "NF-kB SEAP reporter activity", "setting": "RAW-Dual [2]; [5]", "value": 1.05}, {"measurement": "NF-kB SEAP reporter activity", "setting": "RAW-Dual [2]; [6]", "value": 1.21}]}, {"smiles": "Cc1cc(C)cc(Oc2ccc(CNC(=O)C(C)N)cc2C)c1", "note": "(stereo not drawn)", "values": [{"measurement": "NF-kB SEAP reporter activity", "setting": "RAW-Dual [3]; [8]", "value": 1.24}, {"measurement": "NF-kB SEAP reporter activity", "setting": "RAW-Dual [3]; [9]", "value": 1.3}]}, {"smiles": "Cc1cc(C)cc(Oc2ccc(CNC(=O)C(C)N)cc2C)c1", "note": "(stereo not drawn) (library stock concentration (final ~1000-fold dilution): 10 mM)", "values": [{"measurement": "NF-kB SEAP reporter activity", "setting": "RAW-Dual [2]; agonist: LPS (TLR4) 0.1 ug/mL", "value": 1.3}, {"measurement": "NF-kB SEAP reporter activity", "setting": "RAW-Dual [2]; [4]", "value": 0.9}, {"measurement": "NF-kB SEAP reporter activity", "setting": "RAW-Dual [2]; [5]", "value": 0.484}, {"measurement": "NF-kB SEAP reporter activity", "setting": "RAW-Dual [2]; [6]", "value": 0.732}]}, {"smiles": "CC(C)=CCC/C(C)=C/CC/C(C)=C/CC/C=C(\\C)CC/C=C(\\C)CCC=C(C)C", "note": "(library stock concentration (final ~1000-fold dilution): 10 mM)", "values": [{"measurement": "NF-kB SEAP reporter activity", "setting": "RAW-Dual [2]; agonist: LPS (TLR4) 0.1 ug/mL", "value": 1.34}, {"measurement": "NF-kB SEAP reporter activity", "setting": "RAW-Dual [2]; [4]", "value": 1.09}, {"measurement": "NF-kB SEAP reporter activity", "setting": "RAW-Dual [2]; [5]", "value": 1.14}, {"measurement": "NF-kB SEAP reporter activity", "setting": "RAW-Dual [2]; [6]", "value": 1.12}]}, {"smiles": "CC(C)=CCC/C(C)=C/CC/C(C)=C/CC/C=C(\\C)CC/C=C(\\C)CCC=C(C)C", "values": [{"measurement": "NF-kB SEAP reporter activity", "setting": "RAW-Dual [3]; [8]", "value": 0.926}, {"measurement": "NF-kB SEAP reporter activity", "setting": "RAW-Dual [3]; [9]", "value": 1.01}]}]}
